# Compound activity (PubChem)
# In the library only some 9.2% were active in any assay of this set; here they are far more common.
# NPC1 promoter act: NPC1 promoter activation; 320,000 tested, 2.4% active; Huh7 NPC1 promoter luciferase reporter, 24 h; AID 485313; Potency, µM (series often up to 9.22 µM), inactives show top-dose activation, actives largely listed as activators; also: % of control where 0% means no effect; nearly all actives have a fitted effect of over 60% in size
#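 Stably transfected Huh7 (NPC1 promoter→luciferase), 1500 cells/well in Opti-MEM + 10% FBS, 2 h settle, then compound 24 h at 37 °C. Luminescence after 10 min with Amplite reagent.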
# Rab9 promoter act: Rab9 promoter activation; Huh7 Rab9 promoter-luciferase reporter, luminescence, 24 h; Potency, µM (series often up to 9.22 µM), without a hit: at the top dose activation, negative = inhibition, most hits filed as activators; 320,000 tested, 2.8% active; also: % of control where 0% means no effect; nearly all actives have a fitted effect of over 60% in size
#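 Quantitative HTS format; Huh7 Rab9-luciferase reporter cells (1500/well) receive compound 2 h post-plating, incubate 24 h at 37 °C, then get luciferase reagent for 10 min before luminescence reading.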
# SMN2 splice up: enhancers of SMN2 splice variant expression | Potency, µM (top dose mostly 46.1 µM), for the others: at the highest dose activity change, positive = activation, actives largely listed as activators | 210,000 tested, 2.8% active | AID 1458 | HEK293 SMN2-luciferase splicing reporter, luminescence, 30-36 h; also: % of control where 0% means no effect; nearly all actives have a fitted effect of over 55% in size
#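 qHTS luciferase splicing reporter: luminescence rises when SMN2 exon 7 is included in transfected HEK293 cells. Compound exposure lasted 30-36 h at 37C, with 4.5 mM final sodium butyrate as control, followed by a ONE-Glo read.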
# ELG1 repair inh: inhibitors of ELG1-dependent DNA repair in HEK293T cells | 330,000 tested, 2.3% active | AID 504467 | HEK293T ELG1-luciferase reporter, luminescence, 16 h; DNA damage induced by 5-fluorouridine | Potency, µM (titrated, usually from 46.1 µM), inactives show top-dose activity change, negative = inhibition, most hits filed as inhibitors; also: % is scaled to controls: 0 for no effect and ±100 for the full control effect; nearly all actives have a fitted effect of over 55% in size
#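 5-Fluorouridine DNA damage + compound/DMSO, 2,000 cells/well, 16 h, 37 °C/5% CO2. ONE-Glo, 30 min RT, luminescence. Readout = decrease in reporter signal.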
# ELG1 genotoxic: inducers of genotoxicity in HEK293T ELG1-luciferase cells | HEK293T ELG1-luciferase reporter, luminescence, 16 h | 330,000 tested, 1.3% active | Potency, µM (highest dose often 46 µM), inactives show at the top dose activity change, positive = activation, most hits filed as activators; also: % of control where 0% means no effect; nearly all actives have a fitted effect of over 60% in size
#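 Quantitative HTS format in 1536-well plates. HEK293T ELG1-luciferase reporter cells receive test compound and are incubated 16 hr at 37 °C, 5% CO2; ONE-Glo added, 30 min room temperature, then luminescence read.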
# FLuc counter: counter-screen for miR-21 project: firefly luciferase inhibitors or activators; 360,000 tested, 6.9% active; purified FLuc, Km substrates, luminescence inhibition; Potency, µM (highest dose often 57.5 µM), inactives show at the highest dose activity change, negative = inhibition, most hits filed as inhibitors;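 also: plate controls were vehicle for no effect and reference inhibitor for full effect; nearly all actives have a fitted effect of over 55% in size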
# Target sequence (P08659 whole entry, looked up): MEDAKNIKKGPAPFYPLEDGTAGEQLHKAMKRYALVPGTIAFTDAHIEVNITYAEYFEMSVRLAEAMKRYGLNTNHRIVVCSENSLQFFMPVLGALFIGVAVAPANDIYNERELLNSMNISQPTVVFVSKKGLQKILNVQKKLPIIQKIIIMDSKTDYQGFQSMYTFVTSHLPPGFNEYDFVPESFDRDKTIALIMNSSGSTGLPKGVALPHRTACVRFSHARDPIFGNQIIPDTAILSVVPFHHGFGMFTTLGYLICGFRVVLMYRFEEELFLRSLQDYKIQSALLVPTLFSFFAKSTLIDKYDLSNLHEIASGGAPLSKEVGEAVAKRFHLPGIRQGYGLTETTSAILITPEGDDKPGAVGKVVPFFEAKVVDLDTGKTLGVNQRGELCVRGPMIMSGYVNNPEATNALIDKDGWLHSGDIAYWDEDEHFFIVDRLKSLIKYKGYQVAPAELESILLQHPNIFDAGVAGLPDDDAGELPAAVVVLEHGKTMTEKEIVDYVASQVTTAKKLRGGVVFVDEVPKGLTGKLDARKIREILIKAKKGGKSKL
#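 Biochemical qHTS of compounds, final roughly 60 µM downward over six points, against 10 nM purified firefly luciferase using Km concentrations of substrates (10 uM D-luciferin, 10 uM ATP) in Tris acetate pH 7.5 buffer; luminescence output.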
# An asterisk follows results filed as active; ? = inconclusive; . = no result shown; [ ] = remark or other dose. Calls follow the shape of the dose curve; as a rule, active = well fitted curve in the direction sought with a large enough effect; inconclusive = small, poorly fitted or top-dose-only effect, or another doubt; inactive = no such curve, though single readings can be large; an effect the other way counts as inactive or inconclusive. Potency is read from the fitted curve at half-maximal effect.
SMILES,NPC1 promoter act,Rab9 promoter act,SMN2 splice up,ELG1 repair inh,ELG1 genotoxic,FLuc counter
CCC(=O)Nc1ccccc1-c1nc2ccccc2n(C(CC)C(=O)Nc2cccc(C(C)=O)c2)c1=O (stereo not given),.,.,.,.,.,-0.8%
CC(C)c1ccc(OCC(=O)NC2=NCCS2)cc1,?,16.1%,.,?,27.3%,7.57µM*
O=C(NCCC1=CCCCC1)c1ccc(Br)o1,25.8%,24.9%,28.7%,?,16.4µM*,?
Brc1ccc(-c2csc(-c3c[nH]c4ccccc34)n2)cc1,?,9.3%,?,?,10.2%,21.3µM*
O=C(COC(=O)CCCNC(=O)c1ccc(Cl)cc1)Nc1cc(Cl)c(Cl)cc1Cl,0.2%,-1.2%,4.6%,15.0%,6.6%,?
CCOc1ccccc1C(=O)N[C@H](C(=O)OCc1cc([N+](=O)[O-])cc2c1OCOC2)C(C)C,-3.8%,-10.2%,-14.1%,20.6µM*,-3.4%,4.9%
CCCCNC(=O)c1cc(-c2ccc(F)cc2)on1,3.55µM*,3.98µM*,25.1µM*,?,?,9.53µM*
CC1(C)Cc2nc3sc(C(=O)O)c(N)c3cc2CS1,-0.5%,-7.3%,-7.2%,0.1%,-2.2%,?
Cc1ccc(/C=N/NC(=O)c2ccc3c(c2)OCCO3)s1,?,?,.,?,?,3.38µM*
Cc1ccc(/C=C/C(=O)N2CCC(c3nc4ccccc4o3)CC2)cc1,.,.,.,.,.,10.7µM*
Cc1cccc(N2CCN(C(=O)CS(=O)(=O)c3cccc4nsnc34)CC2C)c1 (stereo not given),.,.,.,.,.,-7.8%
CC(=O)c1ccc(NC(=O)COc2ccccc2C(=O)Nc2ccccc2)cc1,12.5%,11.7%,.,?,-16.7%,?
NC(=S)N/N=C/c1ccc(-c2ccccc2)o1,11.0%,5.1%,-13.1%,-2.3%,8.9%,?
COc1ccc(C(=O)/C=C2\NCCc3cc(OC)c(OC)cc32)cc1OC,8.8%,-1.7%,.,14.6µM*,9.6%,?
CCc1nonc1NC(=O)c1oc2ccc(F)cc2c1C,24.2%,?,0.1%,?,9.6%,-1.2%
Cn1c(SCc2ccccc2)nnc1-c1c[nH]c2ccccc12,?,?,?,?,14.6µM*,16.9µM*
S=C(NCCc1ccccn1)Nc1ccc(Cl)cc1Cl,4.8%,18.3%,16.8%,-2.9%,0.8%,-4.6%
CCc1cccc2c(C(=O)COC(=O)c3nccnc3N)c[nH]c12,24.6%,?,.,?,?,15.1µM*
CC(=O)N(C)c1ccc(N=Nc2c(C)[nH]n(-c3ccccc3)c2=O)cc1,-0.2%,-9.6%,.,-1.0%,-6.8%,-15.1%
NCC(=O)N[C@H](CO)C(=O)O,.,.,-3.5%[9.22 µM],.,.,.
O=C1c2ccccc2C(=O)N1CCCCN(C(=O)c1cc([N+](=O)[O-])cc([N+](=O)[O-])c1)c1ccc(Cl)cc1,-2.7%,-2.5%,-20.4%,-24.0%,-5.0%,1.5%
CCOC(=O)c1c(N)sc(C(=O)Nc2ccccc2)c1C,0.447µM*,0.316µM*,.,?,?,1.2µM*
COc1ccc(Cn2cc(S(=O)(=O)c3ccc(Cl)cc3)c(=O)c3cc4c(cc32)OCO4)cc1,.,.,1.7%,.,.,-2.4%
Cc1ccc2c(c1)nnn2C1CCN(S(=O)(=O)c2cccc(S(=O)(=O)N(C)C)c2)CC1,1.9%,-9.3%,-28.3%,20.6µM*,-19.7%,-1.6%
NS(=O)(=O)c1ccc(NC(=O)COC(=O)/C(=C/c2cccs2)c2cccs2)cc1,-0.2%,-4.2%,8.1%,-16.5%,-4.8%,3.0%
SMILES,NPC1 promoter act,Rab9 promoter act,SMN2 splice up,ELG1 repair inh,ELG1 genotoxic,FLuc counter
COC(=O)c1ccn(CSc2cc(Cl)ccc2Cl)n1,-4.6%,-8.0%,.,16.6%,1.1%,-15.3%
c1ccc(-c2nc(-c3nccc4ccccc34)oc2-c2ccccc2)cc1,?,3.16µM*,.,?,?,6.01µM*
C/C(=N\NC(=O)c1cccc(F)c1)c1cccc(NC(=O)c2ccc(F)cc2)c1,8.1%,3.1%,.,-14.3%,2.0%,?
CCC(C)[C@H](NC(=O)[C@@H]1Cc2c([nH]c3ccccc23)C2c3ccccc3C(=O)N21)C(=O)N1CCC[C@@H]1C(=O)O (stereo not given in full),4.6%,4.2%,.,5.3%,-0.2%,1.5%
Cc1cc(C)c2nc(NC(=O)c3ccc([N+](=O)[O-])o3)sc2c1,-0.5%,21.0%,.,?,-7.1%,?
Cc1ccn2cc(C(=O)Nc3ccc4c(c3)OCCO4)nc2c1,1.41µM*,1µM*,?,?,5.8µM*,1.9µM*
COc1cc(NC(=O)COC(=O)c2[nH]c(C)c(C(C)=O)c2C)cc(OC)c1,.,.,.,7.3µM*,-2.0%,.
O=C(NCc1ccccc1)c1ccc(-c2ccccc2F)o1,26.1%,?,31.6µM*,?,13µM*,13.5µM*
Cc1nn(-c2ccc(Br)cc2)c(=O)c2ccccc12,?,2.82µM*,.,?,22.5%,8.49µM*
COc1ccc(C(=O)NCCCOc2cccnc2)cc1OC1CCN(C(C)=O)CC1,-2.1%,-0.3%,.,7.1%,15.2%,0.6%
C=C(C)C(=O)N1CC2(CC(c3cccc(NC(=O)/C(C)=C\C)c3)=NO2)C[C@H]1C(N)=O (stereo not given in full),-46.6%,-5.9%,.,18.1%,1.9%,0.1%
Cc1ccc2scc(N3CCN(c4ccccc4)CC3)c(=O)c2c1,.,.,.,.,.,16.9µM*
CCOC(=O)Cc1csc(NC(=O)Nc2cccc(Cl)c2)n1,0.0%,-3.1%,-40.1%,-18.8%,0.0%,5.36µM*
O=C(O)c1cccc(-c2noc(-c3cccc(Cl)c3)n2)c1,0.0891µM*,?,.,?,?,0.019µM*
CC(=O)NC1CCCN(O)C(=O)/C=C(\C)CCOC(=O)C(NC(C)=O)CCCN(O)C(=O)/C=C(\C)CCOC(=O)C(NC(C)=O)CCCN(O)C(=O)/C=C(\C)CCOC1=O (stereo not given),-0.9%,-2.3%,.,8.0%,0.9%,0.4%
CCOc1ccccc1Nc1nnc(SCC(=O)Nc2ccc3[nH]c(=O)[nH]c3c2)s1,-0.9%,-5.1%,6.3%,?,0.7%,-5.8%
O=C1c2ccccc2C(=O)N1CC(O)COc1ccccc1Cl (stereo not given),17.7%,?,.,?,4.8%,10.7µM*
O=C1Nc2ccccc2/C1=C\C(=O)c1ccccc1,-4.8%,-0.5%,.,?,1.1%,?
CSCc1ccc(C(=O)Nc2cccc(C)c2C)cc1,?,?,20µM*,?,?,12µM*
